# Compounds with a hit are over-represented: about 2.8% of the library has one in this group of screens.
# CF NFkB inh = inhibitors of PAF-induced NF-kB signaling, primary screen, cell-based, GFP fluorescence, uHTS | KKLEB NF-kB-GFP reporter, GFP fluorescence overnight | inhibition, % at 5 µM | 360,000 tested, 0.86% active;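 active = at least 50% inhibition at 5 µM, scaled per plate between neutral and stimulator controls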;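 also: PAF is a Pseudomonas aeruginosa culture filtrate used as stimulus; plate controls were PAF-stimulated DMSO wells for no effect and unstimulated DMSO wells for full effect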
# MITF TRPM1 inh = inhibitors of MITF-dependent TRPM1 promoter reporter, primary screen, cell-based, SK-MEL-5, single point, luciferase | SK-MEL-5 TRPM1 promoter luciferase, 24 h | AID 488899, 2010 | inhibition, % at 12.5 µM | 330,000 tested, 0.83% active;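 active = mean inhibition across replicates of 60% or more, whatever share of single replicates reaches that level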
# Shn3 inh set2 = reduction of Shn3 3'UTR firefly luciferase signal, primary screen, Schnurri-3 inhibitor project, cell-based, Clone20 osteoblasts, set 2; Clone20 osteoblast Shn3 3'UTR firefly luciferase, 24 h; inhibition, % at 12.5 µM; 360,000 tested, 0.52% active; AID 588674, 2011;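 active = mean inhibition of at least 75% with every replicate also reaching 75%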;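 also: 0% = median of neutral control wells and 100% = pilot-screen positive control compound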
# HIF-2a inh = HIF-2a reporter inhibitors, primary screen, luminescence, 786-0 RCC cells. inhibition, % at 18.8 µM. 786-0 RCC cells HIF-2a reporter, luciferase luminescence, overnight. 360,000 tested, 0.72% active;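 active = inhibition of the luminescence signal of 40% or more relative to plate controls, in a single-dose primary screen at 18.75 µM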
# Peg3 promoter = Peg3 promoter-driven luciferase inhibitors, primary screen, cell-based, HeLa, luciferase luminescence; HeLa PEG-Prom luciferase reporter, overnight; inhibition, % at 20 µM; 360,000 tested, 1.7% active;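 active = inhibition of at least 50% at 20 µM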
# KKLEB tox = cytotoxicity in KKLEB CF airway cells, primary screen, cytotoxicity control for CF NF-kB inhibitor project, cell-based, uHTS, fluorescence assay plates; activity change (cytotoxicity), % at 5 µM; 360,000 tested, 0.36% active; KKLEB CF airway cells viability, ATPlite luminescence, overnight; stronger effect = lower value; cells stimulated with P. aeruginosa culture filtrate;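 active = corrected activity change at or below -50% at 5 µM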
# * marks the source's active call; other numbers are inactive results; . = no result shown.
SMILES,CF NFkB inh,MITF TRPM1 inh,Shn3 inh set2,HIF-2a inh,Peg3 promoter,KKLEB tox
Cc1ccc(S(=O)(=O)N2CCN(C(=O)C3CCN(c4ncnc5sc(C)c(C)c45)CC3)CC2)c(C)c1,3,12,92*,21,28,-5
C[C@]12C=CC(=O)C=C1CC[C@@H]1[C@@H]2[C@@H](O)C[C@@]2(C)[C@H]1CC[C@]2(O)C(=O)COC(=O)CCC(=O)O,56*,-5,3,32,12,16
COc1ccc(C2/C=C\CN(C(=O)c3ccc(C)cc3)[C@H](Cc3ccccc3)C(=O)N2Cc2ccc(F)cc2)cc1 (stereo partly drawn),-7,1,87*,-1,70*,-8
O=C(Nc1cccc(S(=O)(=O)N2CCOCC2)c1)C1COc2ccccc2O1 (stereo not drawn),6,-14,6,-18,-11,4
O=Cc1c(-c2ccc(Cl)cc2)oc2ccc(O)cc12,14,.,-61,-23,-343,4
COC(=O)c1cccc(N(CC(=O)NC2CCCCC2)C(=O)CNC(=O)c2cccs2)c1,-21,11,-6,4,9,2
COc1ccc(S(=O)(=O)N2CCC(C(=O)NCCCc3ccccc3)CC2)cc1,7,-3,17,10,17,0
Cc1cc(C)cc(-n2c(N)c(C(=O)Nc3c(C)n(C)n(-c4ccccc4)c3=O)c3nc4ccccc4nc32)c1,14,-1,14,-7,91*,-45
CSc1nc(N2CCN(Cc3ccc4c(c3)OCO4)CC2)c2ccccc2n1,-5,11,86*,3,9,4
COc1ccc(CN(C)CC(=O)Nc2cccc(S(=O)(=O)N(C)c3ccccc3)c2)c(OC)c1,24,14,33,15,21,-10
COc1ccc(C[C@H]2CN3C(=NC[C@@H]3Cc3ccccc3)N2CCNC(=O)c2ccc(C)c(Br)c2)cc1,27,31,-7,2,97*,-33
O=C(Nc1ccccc1)c1cn(CCBr)cn1,3,-36,-61,-180,-153,-8
CCc1ccccc1NC(=O)CN1CCN(C(=O)CCC(=O)N2CCC(c3ccccc3)=N2)CC1,15,-3,17,8,7,3
O=C(COC(=O)c1cc(Br)ccc1Cl)NC1CCCC1,-2,13,-4,7,2,2
NC1=NC[C@H](Cc2ccc(O)cc2)N1CCCCC1CCCCC1,0,43,77,14,-1,-19
CCCCCCCC/C=C\CCCCCCCC(=O)O,14,0,-29,-2,2,7
CN(C)S(=O)(=O)c1cccc(NC(=O)COC(=O)c2ccc3ccccc3n2)c1,-26,.,10,21,12,16
CCc1ccc(N=c2c([N+](=O)[O-])nn(-c3ccc4c(c3)OCCO4)n2O)cc1,-10,5,5,-119,-165,4
Cc1ccc(NS(=O)(=O)c2ccc(C(=O)NC3CCN(Cc4ccccc4)CC3)cc2)cc1,7,20,85*,12,32,-19
O=C1C(F)=CC(COC(c2ccccc2)(c2ccccc2)c2ccccc2)OC1n1cc(F)c(=O)[nH]c1=O (stereo not drawn),90*,114*,98*,87*,98*,-82*
CC(/C=N/Nc1ncc(C)c(=O)[nH]1)=C\c1ccccc1,2,-24,-37,-106,-67,-9
COC(=O)c1ccc(Oc2nc(C(N)=O)cc(-c3ccccc3)n2)cc1,-10,-3,18,14,3,-14
CCOC(=O)c1sc(N(Cc2ccccc2)C(=O)CCl)nc1C,65*,12,-17,-46,63*,-40
COc1ccc(C=NN=C2c3ccccc3-c3ccccc32)cc1O,-5,-22,3,-56,-32,-6
Cc1ccc2c(C(=O)CN3CCSCC3)c(C)[nH]c2c1,13,0,-12,-14,-10,-14
SMILES,CF NFkB inh,MITF TRPM1 inh,Shn3 inh set2,HIF-2a inh,Peg3 promoter,KKLEB tox
Cc1ccc2[nH]c(C(=O)NN=C3CCCCC3)c(-c3ccccc3)c2c1,9,-4,-13,16,13,-4
Clc1ccc2c(N/N=C/c3cccc(Br)c3)ccnc2c1,-34,83*,27,-82,76*,-17
O=C(c1cc(-c2ccco2)on1)N1CCN(C(c2ccccc2)c2ccccc2)CC1,27,75*,24,7,15,-26
CCCCN1CCc2c1nc1ccc(Br)cc1c2N,-39,66*,20,-75,31,-3
CC1=NN(c2nc(-c3ccc(C)cc3)cs2)C(=O)C1N=Nc1cccc(O)c1 (stereo not drawn),41,7,27,-21,27,9
CC(=O)Nc1ccc(C=NN=C2c3ccccc3-c3ccccc32)cc1,-46,0,26,-91,74*,-1
NC(Cc1ccc(C(F)(F)F)cc1)c1csc(Nc2nncc3ccccc23)n1 (stereo not drawn),19,.,7,6,94*,-33
N/C(Cc1ccc(Cl)cc1)=N\OC(=O)c1cccc2ccccc12,4,1,9,-16,111*,1
NC(Cc1ccc(C(F)(F)F)cc1)c1csc(NC(=O)Nc2ccccc2Cl)n1 (stereo not drawn),-44,.,-7,13,89*,23
CC(C)c1nnc(NC(=O)c2ccc3c(c2)OCO3)s1,5,-2,-23,-20,20,-16
O=C(/C=C/c1ccncc1)c1ccc2c(c1)OCCO2,10,-2,5,3,105*,-16
CCN(CC)Cc1cc(Nc2c3ccccc3nc3c4ccccc4n(C)c23)cc(CN(CC)CC)c1O,-88,78*,-2,-5,102*,17
CC(C)(C)c1ccc(C(=O)NNC(=O)c2cccc(Br)c2)cc1,-12,-33,-16,-98,-11,5
Cc1ccc(Sc2nc(-c3ccccc3)nnc2C(F)(F)F)cc1,17,13,79,4,105*,2
COc1ccccc1C(=O)OCc1c(-c2ccccc2)ncc2ccccc12,0,7,-2,-7,-4,12
CCN(CC)C(=O)[C@H]1CC(CC(=O)NCCCOC)C(=O)N2CCc3c([nH]c4ccccc34)[C@]12C (stereo partly drawn),-3,-7,-5,0,15,-3
Cc1ccsc1/C=C/c1ccc2cccc(O)c2n1,5,-3,-31,-128,80*,-20
O=C(O)/C=C/c1ccc(S(=O)(=O)N2CCN(CCN3C(=O)C4C5C=CC(C5)C4C3=O)CC2)cc1 (stereo not drawn),-13,-2,10,7,-2,5
